Source: PubChem (The Scripps Research Institute Molecular Screening Center)
In the library only some 2.7% were active in any assay of this set; here they are far more common.
PAFAH1B3 inh = inhibitors of human PAFAH1B3 | inhibition, % at 3.39 µM | recombinant PAFAH1B3, FP-rhodamine probe, fluorescence polarization | 340,000 tested, 0.28% active | AID 492972 | Q15102;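 active means inhibition above the screen-wide average of all tested compounds plus 3 SD, cut at about 25% in these data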
Target sequence (Q15102 whole entry, looked up): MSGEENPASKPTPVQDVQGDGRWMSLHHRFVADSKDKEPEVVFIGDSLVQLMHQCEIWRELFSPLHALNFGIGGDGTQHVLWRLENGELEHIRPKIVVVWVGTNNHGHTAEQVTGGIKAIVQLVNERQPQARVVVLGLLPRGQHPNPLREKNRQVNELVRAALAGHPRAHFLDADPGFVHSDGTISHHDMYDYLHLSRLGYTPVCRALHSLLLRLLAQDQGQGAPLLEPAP
TCR-CD3 inh = inhibitors of human TCR-CD3 interaction; TAMRA-labeled TCR probe fluorescence, biochemical; inhibition, % at 9.4 µM; 360,000 tested, 0.37% active; AID 651800;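 further: recombinant mutant TCR 2C K166C tagged with TAMRA read by polarization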
pPAFAH inh = inhibitors of human plasma PAF acetylhydrolase (pPAFAH) | Q13093 | recombinant pPAFAH, FP-rhodamine probe fluorescence polarization | inhibition, % at 3.39 µM | 330,000 tested, 1.5% active | AID 463082;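 active means inhibition above the mean inhibition across the screen plus 3 SD, cut at about 25% in these data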;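 further: inhibitors block binding of the rhodamine activity-based probe so polarization drops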
PAFAH1B2 FP inh = inhibitors of human PAFAH1B2. P68402. recombinant PAFAH1B2, FP-rhodamine activity probe, fluorescence polarization. inhibition, % at 3.39 µM. 340,000 tested, 1.2% active;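 active means inhibition above the mean of all tested compounds plus 3 SD, cut at about 24% in these data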
Target sequence (P68402 whole entry, looked up): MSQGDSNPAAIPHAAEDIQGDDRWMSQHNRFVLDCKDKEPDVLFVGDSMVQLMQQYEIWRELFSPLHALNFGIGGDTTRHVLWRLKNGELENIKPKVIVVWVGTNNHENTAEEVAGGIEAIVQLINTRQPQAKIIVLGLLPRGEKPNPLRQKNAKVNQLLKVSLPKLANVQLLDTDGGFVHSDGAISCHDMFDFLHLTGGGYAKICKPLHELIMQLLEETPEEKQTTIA
PAFAH2 inh = inhibitors of human PAFAH2; Q99487; inhibition, % at 3.39 µM; recombinant PAFAH2, FP-rhodamine activity probe, fluorescence polarization; 340,000 tested, 0.99% active;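 active means inhibition above the mean over all tested compounds plus 3 SD, cut at about 30% in these data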;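 further: inhibitors block probe labeling of enzyme so polarization drops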
BSA TAMRA ctr = BSA probe counter-screen for TCR-CD3 inhibitors; shares compounds with TCR-CD3 inh; AID 652035; TAMRA-labeled BSA probe fluorescence counterscreen; inhibition, % at 9.4 µM; 1,200 tested, 10% active; in the data active means inhibition above about 23%
TCR-CD3 inh conf = confirmation of human TCR-CD3 interaction inhibitors; inhibition, % at 9.4 µM; shares compounds with TCR-CD3 inh; AID 652036; TAMRA-labeled TCR probe fluorescence binding assay; 1,200 tested, 48% active
Hits are given with their value; 0 = inactive; - = no result given. Unless noted, no stated cut-off is given here; in the data, active means inhibition above about 19%; inactive means the rest.

SMILES	PAFAH1B3 inh	TCR-CD3 inh	pPAFAH inh	PAFAH1B2 FP inh	PAFAH2 inh	BSA TAMRA ctr	TCR-CD3 inh conf
COc1ccc(-c2cn3cc(C(=O)NN)ccc3n2)cc1	0	21.2	0	0	0	0	0
C/C(=N\NC(=O)c1ccc(CN2CCc3ccccc3C2)cc1)c1ccccc1O	0	25	0	0	0	0	0
Cc1ccc2nc(C)c(CN3CCN(c4ccc([N+](=O)[O-])cc4Cl)CC3)n2c1	0	0	0	0	0	-	-
COc1ccccc1NC(=O)NNC(=O)c1ccc2ccccc2c1O	0	36	-	0	0	0	25
CC1CCCC(NC(=O)COC(=O)c2cc(=O)[nH]c3ccccc23)C1C (stereo unspecified)	0	0	0	0	0	-	-
COCCCNC(=S)N/N=C/c1ccc(O)cc1O	-	20	0	-	-	0	0
O=c1c2ccccc2nc(COc2ccccc2)n1/N=C/c1ccc(O)cc1O	0	21	0	0	0	0	21
Nc1nonc1C(=O)N/N=C/c1cc(Br)ccc1O	-	23	0	-	-	0	20
COc1cc(O)c(/C=N/NC(=O)c2ccncc2)c(OC)c1[N+](=O)[O-]	0	19	0	0	0	0	31
C[C@@H]1CN([C@H](C)CO)C(=O)c2cc(NC(=O)Nc3cccc4ccccc34)ccc2O[C@H]1CN(C)Cc1ccc(C(F)(F)F)cc1	0	25	0	0	0	0	0
O=C(CCc1nnc(CCCCc2ccccc2)o1)N1CCC(N2CCCC2)CC1	0	24	0	0	0	0	0
O=C1C(=Cc2cn(-c3ccccc3)nc2-c2ccc(OCc3ccccc3)cc2)SC(=S)N1CCS(=O)(=O)O	-	25.9	-	-	-	0	19.5
COC(=O)c1ccc(CNC(=O)COC(=O)/C=C/c2ccc(OC)c(OC)c2)cc1	0	0	0	0	0	-	-
O=C(COC(=O)c1ccc(S(=O)(=O)NCc2ccco2)cc1)Nc1ccccc1OC(F)F	0	0	0	0	0	-	-
O=C(NC(=S)Nc1ccccc1O)c1ccccc1Cl	0	23.1	0	0	0	0	0
COc1cccc(C(=O)NNC(=O)c2ccc3ccccc3c2O)c1	0	40	0	0	0	0	36
NS(=O)(=O)c1ccc(CCNC(=O)C(=O)c2cn(CC(=O)N3CCCC3)c3ccccc23)cc1	0	0	0	0	0	-	-
S=c1[nH]nc(-c2cc(-c3ccccn3)nc3ccccc23)o1	0	33	0	0	0	0	0
Oc1ccccc1/C=N/c1c(-c2ccco2)nc2ccccn12	0	20	0	0	0	0	0
Cc1nn(-c2ccccc2)c(Cl)c1C(=O)NCC(C)c1ccccc1 (stereo unspecified)	0	130	0	0	0	0	0
COc1cc(/C=C/C(=O)OCC(=O)NC(=O)NC(C)C)ccc1O	0	0	0	0	0	-	-
O=C(O)c1cccc2cccc(-c3c4ccc(=O)c(O)c-4oc4c(O)c(O)ccc34)c12	66	66	-	62	69	0	68
NNc1ccc([N+](=O)[O-])c2[nH][nH]c(=O)c12	-	50	-	-	-	0	106
Cc1cc(F)ccc1C(O)c1ncc(-c2cccc(F)c2)[nH]1 (stereo unspecified)	-	0	-	-	-	-	-
CC(=O)c1ccc(NC(=O)COC(=O)c2c3c(nc4ccccc24)/C(=C\c2cccs2)CCC3)cc1	0	65	0	0	0	0	40
SMILES	PAFAH1B3 inh	TCR-CD3 inh	pPAFAH inh	PAFAH1B2 FP inh	PAFAH2 inh	BSA TAMRA ctr	TCR-CD3 inh conf
Cc1ccc(Cn2ccsc2=NC(=O)COC(=O)c2ccc(NC(=O)CC#N)cc2)cc1	0	27	0	0	0	0	0
O=C(Nc1ccc2ccccc2c1)c1cn(-c2ccccc2)nc1-c1cccs1	0	89	0	0	0	0	38
O=C1NC(Cc2ccccc2)c2nc3ccccc3c(=O)n2-c2ccc(Cl)cc21 (stereo unspecified)	-	0	-	-	-	-	-
O=C(COC(=O)c1ccc(S(=O)(=O)NCc2ccco2)cc1)NCC1CCCCC1	0	0	0	0	0	-	-
CC(NCc1ccc(OCC(N)=O)cc1)C12CC3CC(CC(C3)C1)C2 (stereo unspecified)	0	0	0	0	0	-	-
CCn1ncc(Br)c1C(=O)Nc1ccc(-c2ccno2)cc1	0	0	0	0	0	-	-
Cc1nonc1NC(=O)CSc1nc(C23CC4CC(CC(C4)C2)C3)nc2ccccc12	0	20	0	0	0	0	0
O=[N+]([O-])c1ccccc1N=Nc1ccc(O)cc1O	-	0	-	-	-	-	-
Cc1cccn2c(=O)c3cc(C(N)=S)c(=N)n(CCCN4CCOCC4)c3nc12	0	22	0	0	0	0	0
C[C@H](CO)N1C[C@H](C)[C@@H](CN(C)C(=O)Nc2ccc(C(F)(F)F)cc2)Oc2ccc(NC(=O)Nc3ccc(C(F)(F)F)cc3)cc2C1=O	0	76	0	0	0	25	48
c1cc(-c2ccoc2)n2ccnc2c1	-	25	-	-	-	0	0
O=C(COC(=O)/C=C/c1cccc(Br)c1)NCCC1=CCCCC1	0	0	0	0	0	-	-
COc1ccc2ccc(OC)c(/C=N/n3cnnc3)c2c1	0	0	0	0	0	-	-
O=c1cc(-c2ccc(O)cc2)oc2cc(O)c(C3OC(CO)C(O)C(O)C3O)c(O)c12 (stereo unspecified)	0	27.5	0	0	0	0	19.6
O=C(COC(=O)c1cc(Cl)ccc1Cl)NC1CCCC1	0	0	0	0	0	-	-
O=Cc1ccc(O)c(O)c1	0	0	0	0	0	-	-
CC(C(=O)NCCS(=O)(=O)c1ccc(Br)cc1)S(=O)(=O)c1ccc(Cl)cc1 (stereo unspecified)	0	0	0	0	0	-	-
Cc1cccc(N2CCN(CC(=O)Nc3ccc(S(=O)(=O)N4CCOCC4)cc3)CC2)c1C	0	0	0	0	0	-	-
CCOc1cc(/C=C(\C#N)C(=O)Nc2ccc(S(N)(=O)=O)cc2)ccc1OCCN1CCOCC1	0	0	0	0	0	-	-
O=C(N/N=C/C(Br)=C\c1ccccc1)c1ccco1	-	170	0	-	-	0	0
COc1ccc(OC)c(NC(=O)Nc2nc(C(N)C(C)C)cs2)c1 (stereo unspecified)	-	0	-	-	-	-	-
O=C(CNC(=O)c1ccc(Br)o1)NNC(=O)c1ccccc1O	0	34.9	0	0	0	0	31.9
COc1ccc(-n2c(COc3ccc(C)cc3)nnc2SCC(=O)O)cc1	0	31	0	0	0	0	0
N#Cc1ccc(CC(=O)c2ccccc2)[nH]c1=O	0	60	-	0	0	0	0
N#Cc1ccc(CCc2ccccc2)[nH]c1=O	0	0	-	0	0	-	-
CCCS(=O)(=O)NC(=O)C1(C)CCCN(C(=O)c2ccc(OC)cc2)C1 (stereo unspecified)	-	0	-	-	-	-	-
Cc1ccc[n+](C2C(c3ccc([N+](=O)[O-])cc3)C(C#N)=C([S-])NC2(O)C2CC2)c1 (stereo unspecified)	0	0	0	0	0	-	-
COc1ccc(CNC(=O)Cc2c(C(=O)O)[nH]c3ccccc23)c(OC)c1	0	0	0	0	0	-	-
Cc1cccc(C)c1NC(=O)CN1C(=O)S/C(=C\c2cccn2-c2cccc(C(=O)O)c2)C1=O	0	0	0	0	0	-	-
